# Bioassay records as filed in PubChem BioAssay.
# RE007 growth inh – less growth of the S. pombe RE007 Vpr strain. S. pombe RE007 Vpr strain, BacTiter-Glo ATP luminescence, 24 h. Potency, µM (highest dose often 92.2 µM), inactives show top-dose activity change, negative = less growth, usual class: inhibitors. actives 0.21% (n = 360,000). AID 651644; active = well fitted falling curve with a large enough effect; inconclusive = small, poorly fitted or top-dose-only effect; inactive = no such curve, though single readings can be large or run the other way; also: potency is read from the fitted curve at half-maximal effect; % is scaled to controls: 0 for no effect and ±100 for the full control effect; nearly all actives have a fitted effect of over 50% in size
#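 Fission yeast strain RE007, carrying one chromosomally integrated HIV-1 vpr copy, was seeded at OD 0.01 in PMG+AL medium with 23 nL pinned compound. After 24 h at 30 °C and 99% humidity, viability was read by BacTiter-Glo luminescence.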
# Tb PYK inh – T. brucei pyruvate kinase inhibition; Q57TT1; TbPYK enzyme, Kinase-Glo Plus ATP luminescence, 45 min; Potency, µM (series often up to 76.8 µM), inactives show at the top dose activity, negative = inhibition, actives largely listed as inhibitors; actives 0.12% (n = 410,000); also: potency is read from the fitted curve at half-maximal effect; % is scaled to controls: 0 for no effect and ±100 for the full control effect; nearly all actives have a fitted effect of over 50% in size
#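 Assay buffer: 50 mM TEA pH 7.2, 100 mM KCl, 10 mM MgCl2, 0.05% BSA, 0.01% Tween-20. Pyruvate kinase from T. brucei plus substrate met compound, then ADP (130 uM final). Luminescence was read post 45 min RT.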
# AMA1 RON2 block – AMA1-RON2 (P. falciparum) interaction inhibition; AlphaScreen AMA1-biotinylated RON2 peptide binding; Potency, µM (highest dose often 58.2 µM), without a hit: at the top dose activity change, negative = inhibition, actives largely listed as inhibitors; actives 0.2% (n = 360,000);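 also: potency is read from the fitted curve at half-maximal effect; 0% = vehicle wells and -100% = peptide control; nearly all actives have a fitted effect of over 45% in size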
#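 AMA1 (3D7) with his tag at 25 nM final met compounds first, then biotinylated RON2 peptide at 25 nM; detection used donor plus acceptor beads, 10 µg/mL apiece, read by AlphaScreen after 30 min at room temperature.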
# LmPK inhibitor – blocks Leishmania mexicana pyruvate kinase activity | Q27686 | actives 0.37% (n = 290,000) | AID 1721 | Potency, µM (highest dose often 57.5 µM), inactives show at the top dose activity change, negative = inhibition, hits mostly inhibitors | purified LmPK, Kinase-Glo ATP luminescence, 1 h; also: potency is read from the fitted curve at half-maximal effect; % is scaled to controls: 0 for no effect and ±100 for the full control effect
# Target sequence (Q27686 whole entry, looked up): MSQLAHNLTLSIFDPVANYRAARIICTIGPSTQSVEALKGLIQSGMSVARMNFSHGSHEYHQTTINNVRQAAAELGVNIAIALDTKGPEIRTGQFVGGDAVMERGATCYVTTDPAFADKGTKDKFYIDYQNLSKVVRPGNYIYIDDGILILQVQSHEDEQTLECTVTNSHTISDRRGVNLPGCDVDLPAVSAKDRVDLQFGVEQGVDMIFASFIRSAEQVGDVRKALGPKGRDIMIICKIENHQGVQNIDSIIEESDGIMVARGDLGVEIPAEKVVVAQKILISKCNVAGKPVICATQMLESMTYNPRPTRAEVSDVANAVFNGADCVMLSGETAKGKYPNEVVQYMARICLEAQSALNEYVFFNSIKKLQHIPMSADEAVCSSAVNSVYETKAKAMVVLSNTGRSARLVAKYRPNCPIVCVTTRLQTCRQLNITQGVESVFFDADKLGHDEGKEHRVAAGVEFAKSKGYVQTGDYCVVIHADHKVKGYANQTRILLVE
#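 qHTS format; LmPK 0.1 nM; substrates PEP 0.5 mM and ADP 0.1 mM. One-hour room-temperature incubation, then coupled luciferase luminescence; 0.5 nM enzyme wells mark activation.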
# LmPK confirm – Blocks LmPK activity, confirmation assay; shares compounds with LmPK inhibitor; purified LmPK, Kinase-Glo ATP luminescence, 1 h; Potency, µM (series often up to 57.5 µM), inactives show at the highest dose activity change, negative = inhibition, most hits filed as inhibitors; actives 40% (n = 150);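 active = compounds giving a full or partial concentration-response curve, as inhibitors or activators; inconclusive = weak, top-dose-only or unclear curve responses; inactive = no response at any tested dose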
# Active calls of the source: *; ? = inconclusive; nt = not tested or not shown; [ ] = dose if it differs, or a comment. Sampled rows, rich in hits. Any-hit rate of the full collection: about 0.68%. Unless noted, calls follow the shape of the dose curve; as a rule, active = well fitted curve in the direction sought with a large enough effect; inconclusive = small, poorly fitted or top-dose-only effect, or another doubt; inactive = no such curve, though single readings can be large; an effect the other way counts as inactive or inconclusive.
SMILES,RE007 growth inh,Tb PYK inh,AMA1 RON2 block,LmPK inhibitor,others
Oc1ccc2ccccc2c1N=Nc1ccc(F)cc1,-13.7%,1.3%,1.41µM*,-6.1%,
NC(=O)c1sc2nc3c(c(-c4ccco4)c2c1N)CCCC3,19.8%,-10.1%,-0.5%,-0.7%,
Cc1ccc(NC(=O)CN2CCOCC2)c(Br)c1,-19.6%,4.8%,8.2%,-2.6%,
COc1ccc(Br)cc1C(C[N+](=O)[O-])c1c(N)n(C)c(=O)n(C)c1=O (stereo not given),10µM*,-3.8%,34.7%,-1.2%,
CN(Cc1cn(C)nc1-c1cccc(Cl)c1)Cc1nccn1C,8.1%,-8.2%,51.8%,2.2%,LmPK confirm=-0.6%
CC(=O)N1CCN(c2ccc(NCc3ccc4c(c3)OCO4)cc2)CC1,2.6%,-11.5%,0.5%,-4.2%,
COCc1ccc(C(=O)N2CCCC(Nc3ccc(C(C)C)cc3)C2)s1 (stereo not given),5.8%,-9.8%,-15.0%,-0.9%,
COc1ccc(-c2cc3nc(C)n(N)c(=O)c3s2)cc1,11.2µM*,?,-0.3%,2µM*,LmPK confirm=2.91µM*
OC[C@@H]1CN(Cc2ccc3c(c2)OCO3)C[C@H](n2cnc3c(NCc4ccncc4)ncnc32)O1,-12.5%,0.4%,15.3%,nt,
CCOc1ccc(N2C(=O)CC(N3CCN(C(=O)CN4CCCC4)CC3)C2=O)cc1 (stereo not given),-15.6%,-11.6%,5.5%,-0.9%,
CC1=CC(C)(C)N(C(=O)c2ccccc2)c2ccc(C)cc21,nt,1.6%,0.0%,-1.5%,LmPK confirm=4.9%
CC(C)Oc1ccc(C(CCNCc2ccc(O)cc2)c2ccccc2)cc1 (stereo not given),6.4%,4.4%,-2.0%,-2.0%,
COc1ccc(-n2c(-c3ccc(Br)cc3)n[nH]c2=S)cc1,3.3%,?,48.5%,10µM*,
O=C(/C=C/c1ccc(O)cc1)c1ccccc1,50.1µM*,?,-13.4%,12.6µM*,
O=C(Nc1ccc(C(F)(F)F)cc1)C1CCC(CNS(=O)(=O)c2cccc3nsnc23)CC1 (stereo not given),nt,2.8%,nt,nt,
COc1ccc(-n2nc(C(=O)N3CCC(C)CC3)c3c4ccccc4n(C)c3c2=O)cc1Cl,nt,1.8%,nt,nt,
CN1C(=O)CC(N2CCN(CCN=CC3=C(O)CC(C)(C)CC3=O)CC2)C1=O (stereo not given),-16.6%,-4.8%,48.0%,-1.9%,
CC(C)C[C@H](N)C(=O)N1CCC(C(=O)N[C@H](C(=O)NCc2ccc(F)cc2)C(C)C)CC1,-12.1%,-2.4%,-3.8%,-2.8%,
Cc1ccc(/C=C/C(=O)c2ccc(C)cc2)cc1,1.4%,-0.9%,0.8%,-7.7%,
COc1ccc(N2CCN(CC(O)COC(c3ccc(F)cc3)c3ccc(F)cc3)CC2)cc1 (stereo not given),-17.8%,4.9%,28.2µM*,-11.6%,
CC(C)CN=Cc1c(O)c([N+](=O)[O-])cc2oc3c(c12)CCCC3,?,-21.9%,12.6%,10µM*,LmPK confirm=?
O=[N+]([O-])c1ccccc1N/N=C1\CC2CC=CC12 (stereo not given),-1.4%,4.7%,20µM*,-7.5%,
Cc1cccc(NC(=S)N/N=C/C(C)c2ccccc2)c1C (stereo not given),6.8%,?,50.4%,1.8%,
N/C(=N\OC(=O)c1ccccc1)c1ccccn1,?,?,-8.4%,4.47µM*,LmPK confirm=8.19µM*
CCCCCc1cc(=O)oc2c(C(CCN3CCCC(C)C3)c3ccc(N(C)C)cc3)c(OC)cc(OC)c12 (stereo not given),2.6%,-8.2%,14.1µM*,-1.6%,
SMILES,RE007 growth inh,Tb PYK inh,AMA1 RON2 block,LmPK inhibitor,others
COc1cc(/C=N/N2C(C)CCCC2C)cc(OC)c1O (stereo not given),3.8%,-5.1%,-7.4%,2µM*,LmPK confirm=?
Cc1cc(NC(=O)c2ccccc2)ncc1NC(=O)c1ccco1,?,?,-10.9%,14.1µM*,LmPK confirm=16.3µM*
O=[N+]([O-])c1cc2oc3c(c2c(C=NCc2ccccc2)c1O)CCCC3,?,?,24.4%,1µM*,LmPK confirm=0.819µM*
COCCn1c(SCC(=O)Nc2sccc2C(N)=O)nc2cc(Cl)ccc2c1=O,-12.3%,-2.9%,-8.1%,4.7%,
O=C1CC(N2CCN(c3ccccc3Cl)CC2)C(=O)N1c1cccc(F)c1 (stereo not given),35.5µM*,2.1%,-15.1%,-0.4%,
Fc1ccccc1/C=N/n1c(C2CCCCC2)n[nH]c1=S,6.6%,?,80.6%,-12.8%,
CN(C)c1ccc(N=Nc2ccc3ncccc3c2)cc1,-15.9%,-3.8%,?,nt,
Cc1ccccc1COC(=O)CN1C(=O)NC2(CCCC2)C1=O,-4.1%,1.2%,4.1%,nt,
c1c2c(cc3sc(N4CCCCC4)nc13)OCO2,44.7µM*,?,-25.6%,7.08µM*,LmPK confirm=18.3µM*
CCOc1ccc(C(=O)O/N=C(\N)c2ccccn2)cc1,?,12.6µM*,31.8%,?,LmPK confirm=6.51µM*
O=C(O)/C=C\C(=O)Nc1ccccc1C#Cc1ccc(Br)cc1,44.7µM*,8.3%,1.0%,1.3%,
COc1cccc(/C=N/NC(=O)c2ccoc2C)c1O,-13.3%,-12.9%,106.6%,7.94µM*,LmPK confirm=18.3µM*
C=C(C)[C@H]1CC=C(C)/C(=N/NC(=O)CNc2ccccc2OC)C1,-20.6%,0.8%,7.9%,-1.6%,LmPK confirm=2.2%
Cc1ccc(CN2CC(C(=O)NCCC3=CCCCC3)CC2=O)cc1 (stereo not given),-3.5%,-1.4%,3.4%,nt,
Cc1ccc(-c2cn3cccc(C)c3n2)cc1,-23.6%,0.8%,-17.2%,25.1µM*,
CC(=O)Nc1ccc(-n2cc(-c3ccccc3)[nH]c2=S)cc1,5.0%,3.16µM*,83.0%,?,
CCOc1ccc(NC(=O)CN(C)C(=O)CSC(C)C(=O)Nc2cc(C)on2)cc1OCC (stereo not given),2.9%,2.3%,123.3%,-2.5%,
CSc1ccc(C(=O)C2CCCN(Cc3cc4ccccc4[nH]3)C2)cc1 (stereo not given),-2.9%,-4.8%,31.6µM*,7.3%,
COc1ccc(OC)c(-n2nnnc2SCC(=O)Nc2nc(C)c(C)s2)c1,1.0%,-2.3%,-6.5%,2.1%,
O=C1CC(N2CCOCC2)C(=O)N1c1cccc(Cl)c1 (stereo not given),?,-10.5%,-8.5%,1.7%,
CC(=O)Nc1ccc(NS(=O)(=O)c2cc(Cl)sc2Cl)cc1,-7.0%,4.4%,6.3%,3.7%,
Cc1cccc(N2CC(O)(c3cccs3)[N+]3=C2CCCCC3)c1 (stereo not given),-22.5%,-1.5%,0.9%,-3.1%,
Cc1ccc(N2C(=O)c3ccccc3C2O)nc1 (stereo not given),nt,nt,nt,7.08µM*,LmPK confirm=18.3µM*
CCOc1cccc(-c2nc3cc(C)ccc3o2)c1,0.2%,-2.9%,33.5%,?,
C/C(=N/NC(=O)c1cc(C2CC2)[nH]n1)c1cccs1,10.6%,-5.5%,37.2%,22.4µM*,
O=c1c2ccccc2sn1-c1cc(S(=O)(=O)N2CCOCC2)ccc1N1CCCC1,5.6%,?,47.0%,8.91µM*,LmPK confirm=?
C[C@]12CC[C@@H]3c4cc(O)c(O)cc4CC[C@H]3[C@@H]1CC[C@@H]2O,-14.9%[18.4 µM],?,?,0.562µM*,LmPK confirm=?
COc1ccc(CC(=O)Nc2ccc(-c3cn4ccccc4n3)cc2)cc1OC,-15.8%,-3.4%,-3.5%,4.2%,
CC(=O)N1CCN(C(=O)COC(=O)COc2ccc(C#N)cc2)CC1,17.0%,0.3%,-2.9%,nt,
